Laboratory results published in PubChem BioAssay AID463173 (ICCB-Longwood Screening Facility, Harvard Medical School, 2010).
Screen size: about 52,000 compounds; about 1,700 (3.3%) were called active. The list comes from a sample in which actives are over-represented; it also holds similar structures and randomly drawn compounds. Unmarked numbers belong to inactive results. No stated cut-off is given here; in the data, active means survival mostly below about 52% (no sharp cut-off); inactive means mostly above about 56%.

Each compound was assayed on Wild type (assay: S. aureus survival, RN4220 and DeltatarO strains – OD600, teichoic acid synthesis inhibitors, primary screen (AID 463173)). Details: S. aureus RN4220 wild type/DeltatarO growth, OD600, 18 h, active compounds read low, screened at 18.75 µg/mL (by protocol).
For `COc1cccc(NC(=O)Cn2c(=O)n(CCCCC(=O)NCc3ccc4c(c3)OCO4)c(=O)c3ccccc32)c1`, the survival was 92%.
Compound `CC1=C(C(=O)Nc2ccccc2)C(c2ccccc2Cl)n2ncc(C(=O)Nc3cccc(C)c3)c2N1` (configuration not stated) has a survival of 72%.
`COC(=O)c1ccc(OC)c(Cn2c(=O)n(-c3ccc(C)cc3)c(=O)c3c2cnn3C)c1` was tested, and the survival was 76%.
Work on `Cc1ccc(NC(=O)C2CCN(c3nn4cc(-c5ccc(C)cc5)nc4s3)CC2)cc1` yielded a survival of 60%.
`CC(=O)Nc1c(C)nn(-c2ccccc2)c1N1CCC(C(=O)NCc2ccc(Cl)cc2)CC1` showed a survival of 81%.
Work on `Cc1ccc(CN2CCC(CNC(=O)Nc3ccc(C)c(C)c3)C2)cc1` (configuration not stated) yielded a survival of 94%.
With `COc1ccccc1CNc1nc2ccc(C)cc2n2nnnc12` the survival was -1% (active).
Work on `COc1ccc(CCNC(=O)CCCCn2c(=O)c3ccccc3n(Cc3ccc(Cl)cc3)c2=O)cc1OC` yielded a survival of 105%.
Work on `CC(C)CCNC(=O)CCC(=O)N1Cc2ccccc2Oc2ncccc21` yielded a survival of 65%.
For `Cc1cccc(-c2nc(CN3CCCC(C(=O)NCCc4ccc(Cl)cc4)C3)c(C)o2)c1` (configuration not stated), the survival was 29%.
In the case of `O=C(NCC12CC3CC(CC(C3)C1)C2)c1cc2nc(-c3ccc(Cl)cc3)cc(C(F)(F)F)n2n1`, the survival is reported as 60%.
In the case of `Cc1cccc(CCNC(=O)CN(c2ccc(C(C)C)cc2)S(=O)(=O)c2c(C)nn(C)c2C)c1`, the survival is reported as 87%.
With `Oc1ccc(-c2nc(-c3ccccc3)c(-c3ccc(Br)cc3)[nH]2)cc1` the survival was -2% (active).
`COc1nc(C)ccc1-c1noc(-c2ccccc2)n1` showed a survival of 100%.
`Cc1ccc(C(=O)NCc2nnnn2-c2ccc(C)c(C)c2)cc1` showed a survival of 82%.
Work on `COc1ccc(-c2nc(S(=O)(=O)c3ccc(C)cc3)c(N3CCCCC3)o2)cc1` yielded a survival of 63%.
Compound `CCOC(=O)C(C)NC(=O)c1c(C)oc2ncn(CC(C)C)c(=O)c12` (configuration not stated) has a survival of 72%.
With `Cc1ccc(-c2cc3nc(-c4ccccc4)cc(C(F)(F)F)n3n2)cc1` the survival was 80%.
`O=S(=O)(c1ccc(Cl)cc1)c1nc(-c2ccccc2Br)oc1NCc1ccccc1` showed a survival of 96%.
`Cc1ccc(NC(=O)N2CCC(n3c(C)nc4cccnc43)CC2)c(Cl)c1` was tested, and the survival was 71%.
In the case of `COc1cc2ccccc2cc1C(=O)Nc1ccc2oc(-c3ccccc3)nc2c1`, the survival is reported as 4% (active).
`Cc1ccccc1CN1c2ccccc2-c2nc(SCC(=O)NCCc3ccccc3)ncc2S1(=O)=O` was tested, and the survival was 53%.
`CCCn1c(=O)n(-c2ccccc2)c(=O)c2sc3ccccc3c21` was tested, and the survival was 93%.
Compound `COc1cccc(OCc2nc3ccccc3n2CCOc2ccccc2C)c1` has a survival of 55%.
`COc1ccccc1NC(=O)c1sc2nc(C)c(C(=O)Nc3ccc(C)cc3C)c(-c3ccco3)c2c1N` was tested, and the survival was 73%.
For `O=c1c2ccccc2n(Cc2ccccc2Cl)c(=O)n1CCc1ccccc1`, the survival was 15% (active).
`O=C(CC1(O)C(=O)N(CCc2ccccc2)c2ccc(Br)cc21)c1ccccc1` (configuration not stated) gave a survival of 15%.
Compound `COc1cccc2cc(C(=O)Nc3ccc(CC(=O)O)cc3)c(=O)oc12` has a survival of 73%.
In the case of `Cc1cc(S(=O)(=O)Nc2ccc(O)c(Sc3nc4ccccc4s3)c2)ccc1Cl`, the survival is reported as -2% (active).
`Cc1ccc(S(=O)(=O)Cc2nc(-c3ccc(C(=O)NCCCOC(C)C)cc3)oc2C)cc1` gave a survival of 75%.
Compound `CCc1ccccc1NC(=O)c1cc(S(=O)(=O)N2CCC(C)CC2)cn1C` has a survival of 22%.
`CCOc1ccc(NS(=O)(=O)c2ccc3[nH]cc(C(=O)N(C)Cc4ccccc4)c(=O)c3c2)cc1` was tested, and the survival was 1% (active).
In the case of `Cc1ccc(CN2CCCn3nc(C(=O)NC(C)C)cc3C2=O)cc1`, the survival is reported as -2% (active).
For `O=C(/C=C/c1ccccc1)N1CCN(CCN2C(=O)C3C4C=CC(C4)C3C2=O)CC1` (configuration not stated), the survival was 124%.
Compound `Cn1cnnc1SC1CCCCC1NS(=O)(=O)c1ccc(Cl)cc1` (configuration not stated) has a survival of 103%.
For `Cc1ccc(NC(=O)c2ccc(Br)cc2)c(C(=O)c2ccccc2)c1`, the survival was -2% (active).
`Cc1cccc(-n2c(SCC(=O)Nc3ccccc3C)nc3c(oc4ccccc43)c2=O)c1` was tested, and the survival was 86%.
For `COc1ccc2c(c1)Cc1sc(NC(=O)c3cccc(C)c3)nc1-2`, the survival was 7% (active).
Work on `COC(=O)c1cccc(S(=O)(=O)N2CCC(NC(=O)Nc3cccc(F)c3)CC2)c1` yielded a survival of 110%.
`CC(CN1CCCC1)OC(=O)c1ccc(F)cc1` (configuration not stated) gave a survival of 109%.
In the case of `Cc1ccc(CNC(=O)C2CCCN(Cc3nc(-c4cccc(C)c4)oc3C)C2)cc1` (configuration not stated), the survival is reported as 4% (active).
For `Cc1ccccc1CN1CCCN(CC(=O)Nc2ccc3c(c2)OCCO3)S1(=O)=O`, the survival was 72%.
`O=C(c1ccc2c(Cl)c3c(nc2c1)CCCC3)N1CCN(c2cccc(Cl)c2)CC1` was tested, and the survival was 62%.
In the case of `Cc1cccc(C2C=C(c3ccc(C)c(C)c3)Nc3nnnn32)c1` (configuration not stated), the survival is reported as 1% (active).
`CC(C)Cn1c(=O)c2ccccc2n2c(CCC(=O)NCc3ccc(Cl)cc3)nnc12` gave a survival of 92%.
`Cc1ccc(NC(=O)c2c(NC(=O)Cc3ccccc3)sc3c2CCCC3)cc1` was tested, and the survival was 49%.
With `CC1CCN(C(=O)c2cc(-c3ccc(Br)cc3)on2)CC1` the survival was 78%.
In the case of `CN(Cc1ccccc1)C(=O)C1CCC(CNS(=O)(=O)c2ccc3c(c2)CCCC(=O)N3)CC1` (configuration not stated), the survival is reported as 131%.
For `CCN(CC)c1cc2c(cc1F)c(=O)c(S(=O)(=O)c1cccc(C)c1)cn2C`, the survival was 112%.
Compound `Cc1ccc2[nH]c(CSc3nnc(NC(=O)c4ccc(Cl)cc4)s3)cc(=O)c2c1` has a survival of 71%.
For `CCC(Sc1ncc(S(=O)(=O)c2ccc(Cl)cc2)c(=O)[nH]1)C(=O)Nc1ccc(OC)cc1` (configuration not stated), the survival was 96%.
`CCC(=O)Nc1ccc(CC)cc1-c1nc2ccccc2n(CC(=O)Nc2ccccc2C)c1=O` was tested, and the survival was 88%.
`COc1ccc(C(=O)Nc2ccc(N3CCN(c4ccccc4)CC3)c(C(=O)O)c2)cc1` was tested, and the survival was 83%.
For `Cc1cc(C)cc(OCc2ccc(C(=O)Nc3ccccc3F)o2)c1`, the survival was 72%.
`Cc1cccc(N2CCN(Cc3nnc(-c4ccc5c(c4)OCO5)o3)CC2)c1C` gave a survival of 83%.
`O=C(Cn1ccc2cc(S(=O)(=O)N3CCCCCC3)ccc21)NCCc1ccccc1Cl` gave a survival of 72%.
Compound `CCCCOC(=O)c1ccc(Nc2ncnc3c2cnn3-c2cccc(C)c2)cc1` has a survival of 88%.
